# According to PubChem BioAssay (NCI):
# About 79,000 compounds went through this panel and 15% of them were active in at least one assay; those are over-represented in the sample as a whole. A number with no mark means an inactive call. Activity calls are given as the source filed them. Rule as the data show it: active = growth inhibition above about 70%; inactive = the rest.
# Assay: NCI Yeast Anticancer Drug Screen. Data for the mec2-1 strain (AID 157)
# Settings: S. cerevisiae mec2-1 strain, at 50.0 µM, active compounds read high
# How it was run: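 Readout is yeast growth inhibition, normalised to vehicle-treated controls, in the mec2-1 strain exposed to compound.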
row,SMILES,growth inhibition
1,O=C1C(Cl)=C(N2C(=O)CCC2=O)C(=O)c2ccccc21,90.4% (active)
2,C/C(=N\NC(=S)N1CCCC1)c1nc2ncccc2[nH]1,84.8% (active)
3,Clc1ccc(CN2COc3c(cc(Cl)c4cccnc34)C2)cc1Cl,97.5% (active)
4,Cc1cc(C)c2c(c1)sc1nncn12,97.8% (active)
5,O=[N+]([O-])C1=Cc2ccccc2S(=O)(=O)CC1,92.2% (active)
6,O=C1CNCCCN2CCN(CCCNCC(=O)Nc3ccc(cc3)S(=O)(=O)c3ccc(cc3)NC(=O)CNCCCN3CCN(CCCNCC(=O)Nc4ccc(cc4)S(=O)(=O)c4ccc(cc4)N1)CC3)CC2,98.8% (active)
7,O=C(Nc1ccccc1-c1nn(CN2CCNCC2)c(=S)n(CN2CCNCC2)c1=O)C(F)(F)F,25.9%
8,O=[N+]([O-])c1ccc(/C(=C\c2ccccc2)Cn2ccnc2)cc1,77% (active)
9,Cc1ccc(S(=O)(=O)NNC2Oc3cc4c(cc3C(c3ccccc3O)C2C)OCO4)cc1 (stereo not given),95.7% (active)
10,CC1CCC(NCCOC(=O)c2ccc([N+](=O)[O-])cc2)CC1 (stereo not given),-2.9%
11,Oc1cc(F)ccc1-c1ccc(F)cc1,85% (active)
12,CN(C)C(=O)/N=c1\ss/c(=N\C(=S)N(C)C)n1-c1ccccc1,45.8%
13,Cn1c(=O)cc[nH]c1=O,3.9%
14,CCOc1c(N=Nc2ccccc2OC)c(-c2ccccc2)nn1C(N)=S,63%
15,CS(C)=O.[Cl-].[Cl-].[NH-]CC(O)CN(Cc1ccccc1)CC(O)CN.[Pt] (stereo not given),1%
16,Clc1ccc(C2=CCN3CC=C(c4ccc(Cl)cc4)C23)cc1,99.9% (active)
17,CCOC(=O)C(Cc1cn(S(=O)(=O)c2ccccc2)c2ccccc12)(NC(C)=O)C(=O)OCC,17.3%
18,BrCC1(CBr)COC1,2.2%
19,O=C1CC(O)C=C1Nc1ccc(Cl)cc1 (stereo not given),98.2% (active)
20,COc1cc(NCCCCCNC(C)C)c2ncc(C)c(C)c2c1,44.5%

row,SMILES,growth inhibition
1,Cc1ccc(C(c2ccc(N(C)C)cc2)c2ccc(N(C)C)cc2)cc1,94.7% (active)
2,COc1ccc(OC)c2c1C=C[C@H](C1(C)SCCS1)C2C(C)=O (stereo not given in full),82% (active)
3,CCOC(=O)c1cc2c(nc1NCc1ccc(OC)c(OC)c1)/C(=C/c1ccccc1)CCCC2,88.8% (active)
4,N#Cc1ccccc1[N+](=O)[O-],20.4%
5,O=C1c2cccc3cc4ccccc4c(c23)C(=O)N1CCCNCCNCCCN1C(=O)c2cccc3cc4ccccc4c(c23)C1=O,85.2% (active)
6,CC(=O)Oc1ccc(N=[N+]([O-])c2ccc(OC(C)=O)cc2)cc1,-2.6%
7,CCOCCNc1ncnc2c1cnn2C,-18.4%
8,O=Cc1ccc(-c2nccc3c2[nH]c2ccccc23)o1,26.9%
9,O=c1oc2ccccc2c(O)c1C1=N/C(=N/N=C/c2ccc(Cl)cc2)SC1,30.7%
10,Cc1ccccc1Oc1ccccc1N,65.9%
11,CCCCCCC(=O)Nc1ccc(OC(=O)CCCCCC)c(=O)cc1,99.2% (active)
12,CC(=O)C(C(C)=O)C1C=CC=CC=C1,92.5% (active)
13,CC(=O)Nc1ccc(N=C2c3ccccc3-c3ccc(NC(C)=O)cc32)cc1,77.3% (active)
14,C/C=C1\CC(C)(CC)C(C#N)(C#N)C(N)=C1C#N (stereo not given),10.5%
15,Cc1cc(Cc2ccc(Cl)cc2)ccc1O,46.1%
16,O=C1C=CC(=O)N1c1ccc(-c2nc3ccccc3o2)cc1,88.9% (active)
17,CCN(CC)CC(O)c1ccnc2c(O)cccc12 (stereo not given),20.6%
18,Nc1ccc(O)c2c1C(=O)c1ccccc1C2O (stereo not given),78.9% (active)
19,CC(=O)OC1CCC2(C)C(CCC3C4=CCC(C5COC(=O)C5)C4(C)CCC32)C1 (stereo not given),61.5%
20,CCN(CC)CCOc1ccc(NC(=S)Nc2ccc(OCC(C)C)cc2)cc1,34.1%
